tim10-1 inh: growth inhibitors of tim10-1 mutant yeast | S. cerevisiae tim10-1 ts strain growth, BacTiter-Glo, 24 h | inhibition, % at 20 µM | 330,000 compounds, 2.2% hits;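 active = inhibition of at least 40%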;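 note: mutant grown at 25 °C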
PfHsp90 set2: growth inhibition of yeast expressing Plasmodium Hsp90; inhibition, % at 9.4 µM; S. cerevisiae expressing PfHsp90, BacTiter-Glo ATP, 48 h; yeast lacking PDR1 and PDR3 efflux regulators; 310,000 compounds, 0.32% hits; AID 504621;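 active = every replicate shows inhibition above about 80%, whatever the replicate mean, limit read from the data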
SKKanGAS inh: SKKanGAS growth inhibition. S. pyogenes SKKanGAS, kanamycin growth, BacTiter-Glo, 6 h. inhibition, % at 7.5 µM. 300,000 compounds, 1.3% hits. AID 1662;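 active = mean replicate score, as percent of positive control median, at least 50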;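 note: strain carries kanamycin resistance gene driven by streptokinase promoter and grows in 40 µg/ml kanamycin; loss of luminescence reflects streptokinase promoter inhibition or plain growth inhibition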
TIM10 inh: growth inhibitors of TIM10 yeast strain. S. cerevisiae TIM10 strain growth, BacTiter-Glo luminescence, 24 h. inhibition, % at 10 µM. 330,000 compounds, 1.4% hits;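 active = inhibition of 40% or more at the single tested concentration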;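 note: wild-type TIM10 isogenic control strain grown at permissive 25 °C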
tim23-1 inh: inhibits growth of tim23-1 mutant yeast; S. cerevisiae tim23-1 growth, BacTiter-Glo luminescence, 24 h; inhibition, % at 20 µM; 330,000 compounds, 1.3% hits; AID 463212;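 active = growth inhibition of the mutant yeast at or above 50%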;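 note: temperature-sensitive mutant grown at 25 °C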
tim10-1 confirm: confirmation of tim10-1 mutant yeast growth inhibitors. inhibition, % at 20 µM. S. cerevisiae tim10-1 ts strain growth, BacTiter-Glo, 24 h. 7,400 compounds, 56% hits. shares compounds with tim10-1 inh;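 active = inhibition of yeast growth at or above a set limit in either of two repeat tests at 20 µM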;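 note: tim10-1 mutant grown at permissive 25 °C to find synthetic lethal compounds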
A number is an active result; 0 = inactive; - = no result shown. Shown are actives, neighbours in structure and some others; about 4.4% of the full set was active somewhere.

SMILES | tim10-1 inh | PfHsp90 set2 | SKKanGAS inh | TIM10 inh | tim23-1 inh | tim10-1 confirm
COc1ccccc1-c1cc2ccccc2[nH]1 | 51 | 0 | 0 | 0 | 0 | 33
COC(=O)c1cc(NC(=O)c2cccnc2)cc(C(=O)OC)c1 | 0 | 0 | 0 | 0 | 0 | -
CNCc1ccccc1Sc1cccc2ccccc12 | 41.0 | 0 | 0 | 0 | 0 | 0
Cc1ccc2oc(C(=O)N(Cc3ccc(N(C)C)cc3)CC3CCCO3)c(C)c2c1 (stereo not drawn) | 0 | 0 | 0 | 0 | 0 | 0
Nc1nn2c(-c3ccccc3)cc(=O)[nH]c2c1N=Nc1ccc(O)cc1 | 41 | 0 | 0 | 0 | 0 | 0
COc1ccc(C2(CO)OC(CO)C(O)C2O)cc1 (stereo not drawn) | - | 0 | - | - | - | -
O=S(=O)(NCCSc1ccc(Cl)cc1)c1ccc2c(c1)OCCO2 | 56.0 | 0 | 0 | 0 | 0 | 49.2
C/C(CC(=O)Nc1cccc(Cl)c1Cl)=N\NC(=O)c1ccccc1Br | 0 | 0 | 0 | 0 | 0 | -
Cc1cc([N+](=O)[O-])ccc1NC(=O)C(C)NC1CCCCC1 (stereo not drawn) | 0 | 0 | 0 | 0 | 0 | -
COc1ccc(Cl)c2c1[nH]c1nc(SCc3ccccn3)nnc12 | 42 | 0 | 0 | 0 | 0 | 0
O=C(N=Nc1ccc(NOC(=O)c2ccccc2Br)cc1)c1ccccc1O | 50 | - | 0 | 0 | 0 | 37
CC(C)N(C(=O)c1nn(C)c2c1CSc1ccccc1-2)C1CCCCC1 | 49.6 | 0 | 0 | 0 | 0 | 0
COc1ccc(-c2csc(NC(=O)C3COc4ccccc4O3)n2)cc1OC (stereo not drawn) | 43 | 0 | 0 | 0 | 0 | 0
C=C1CC[C@@H]2[C@](C)(CO)[C@H](O)CC[C@@]2(C)[C@@H]1/C=C/C1=CCOC1=O | 98 | 0 | 0 | 0 | 0 | 0
CC(C)C1O/C(=N/C(=O)Nc2ccc(Cl)c(Cl)c2)NC1=O (stereo not drawn) | 56.6 | - | 78.5 | 0 | 0 | 47.5
Cc1ccc(-c2nc(C#N)c(NCc3cccc4c3OCO4)o2)cc1 | 44 | 0 | 0 | 0 | 0 | 0
Cc1ccnc(NC(=O)COC(=O)C2COc3ccccc3O2)n1 (stereo not drawn) | 64 | - | - | 0 | 0 | 0
Cc1csc2nc(CSc3nncn3-c3ccccc3)c(Br)n12 | 0 | 0 | 0 | 0 | 0 | -
N#C/C(=C\c1ccncc1)c1nc2ccccc2[nH]1 | 0 | 0 | 0 | 0 | 0 | -
O=C(c1cccc(COc2ccc(Cl)cc2Cl)c1)N1CCN(c2ccccn2)CC1 | 42.2 | 0 | 53.1 | 0 | 0 | 0
C=CCNC(=O)C(C#N)c1nc2ccccc2nc1N1CCN(Cc2ccccc2)CC1 (stereo not drawn) | 0 | 0 | 0 | 0 | 0 | -
Cc1cccc(C)c1OCC(=O)N(Cc1ccc(Cl)cc1)C1CCS(=O)(=O)C1 (stereo not drawn) | 40 | 0 | 0 | 0 | 0 | 0
COc1ccc(/C=C/C(=O)c2cc3cccc(OC)c3oc2=O)cc1 | 43 | 0 | 0 | 0 | 0 | 0
CCn1c(-c2cccnc2Cl)nc2cc(Cl)c(Cl)cc21 | 0 | 0 | 0 | 0 | 0 | -
COc1ccc2nc(NC(=O)C3=NN(c4ccccc4)C(=O)CC3)sc2c1 | 43.0 | 0 | 0 | 0 | 0 | 0
SMILES | tim10-1 inh | PfHsp90 set2 | SKKanGAS inh | TIM10 inh | tim23-1 inh | tim10-1 confirm
COc1ccc(Cn2c(/C=C/c3ccccc3)nc3ccccc32)cc1 | 46 | - | 0 | 0 | 0 | 0
CN(C)c1ccc(/C=C/C(=O)c2ccccc2O)cc1 | 0 | 0 | 0 | 0 | 0 | -
O=C(NN1C(=O)CSC1=S)c1cccnc1 | 0 | - | 0 | 0 | 0 | -
CSc1ccccc1NC(=S)NC1CCCCC1 | 0 | 0 | 0 | 0 | 0 | -
CCCOc1ccc(CNC(=S)Nc2ccccc2)cc1Cl | 43 | 0 | 0 | 0 | 0 | 0
CC(C)C(c1nnnn1C1CCCC1)N1CCCc2ccccc21 (stereo not drawn) | 41 | - | 0 | 0 | 0 | 37
O=C(NC1CCCCC1)C(Cc1ccccc1)N1C(=O)C2C3CCC(C3)C2C1=O (stereo not drawn) | 0 | 0 | 0 | 0 | 0 | -
Cc1cccc(Nc2nnc(SCC3CCCCO3)s2)c1C (stereo not drawn) | 48 | 0 | 0 | 0 | 0 | 33
Cn1nc(C(=O)NC2CCCCC2)c2c1-c1ccccc1SC2 | 0 | 0 | 0 | 0 | 0 | -
C#Cc1cccc(C(=O)N2CCCC(C(=O)c3ccc(OC)cc3C)C2)c1 (stereo not drawn) | 0 | 0 | 0 | 0 | 0 | -
Nc1sc(-c2ccccc2)c(Cc2ccccc2)c1C(=O)O | 53.2 | 0 | 0 | 0 | 0 | 34.8
Cc1cc(Cl)ccc1NC(=S)NCCC(c1ccccc1)c1ccccc1 | 40 | 0 | 66 | 0 | 0 | 0
Cc1cccc(-c2cc3nc4c(c(N5CCCC(O)C5)n3n2)CCC4)c1 (stereo not drawn) | 47 | - | 0 | 0 | 0 | 0
COc1ccc(/C=C(/NC(=O)c2ccccc2OC)C(=O)Nc2ccc(C(=O)O)cc2)cc1 | 0 | 0 | 0 | 0 | 0 | -
O=C(Cc1ccc(S(=O)(=O)N2CCCCC2)s1)Nc1ccc(F)c(F)c1 | 47 | 0 | 0 | 0 | 0 | 0
COc1cc(SC)ccc1C(=O)Nc1ccc(Br)cn1 | 0 | 0 | 0 | 0 | 0 | -
Cc1ccc(NC(=O)c2ccc(Cl)c(N3C(=O)C=CC3=O)c2)cc1 | 67.7 | 124.3 | 0 | 0 | 0 | 78.8
CC(/C=N/Nc1ncc(C)c(=O)[nH]1)=C\c1ccccc1 | 41 | 0 | 0 | 0 | 0 | 0
CCc1nc(N)c(C#N)c(-c2cccn2C)c1C | 40.6 | 0 | 0 | 0 | 0 | 0
CC(=O)OCC1OC(OC2C[C@]3(C)C(CC(O)C4C([C@](C)(CCC=C(C)C)OC5OC(CO)C(O)C(O)C5O)CC[C@]43C)[C@@]3(C)CCC(O)C(C)(C)C23)C(O[C@@H]2OC(C)C(O)C(O)C2O)C(O)C1O (stereo partly drawn) | 0 | 0 | - | 0 | 0 | -
O=C(c1ccc(Cl)c([N+](=O)[O-])c1)N1CCN(c2ccccn2)CC1 | 0 | 0 | 0 | 0 | 0 | -
C/C(=C\C(=O)OCC(=O)NCc1ccccc1)C(=O)OCC(=O)NCc1ccccc1 | 0 | 0 | 0 | 0 | 0 | -
COc1ccccc1N1CCN(C(=O)c2cc(=O)c3ccc(C)cc3o2)CC1 | 0 | 0 | 0 | 0 | 0 | -
Cc1ccc(N=Nc2c(O)n(CN3CCOCC3)c3ccccc23)cc1 | 44 | - | 0 | 0 | 0 | 32
Cc1c(Cl)cccc1NC(=S)N1CCCCCC1 | 44 | 0 | 0 | 0 | 0 | 0
OC1CCCN(c2c3c(nc4cc(-c5cccc(Cl)c5)nn24)CCC3)C1 (stereo not drawn) | 0 | 0 | 0 | 0 | 0 | -
CCCCN(CC)c1nc(-c2ccncc2)nc2ccccc12 | 43 | 0 | 0 | 0 | 0 | 0
COc1ccc(OC)c2c1C(=O)c1ccccc1C2=O | 0 | - | 0 | 0 | 0 | -
CC(C)(C)c1ccc(OC(=O)CN2C(=O)C3C4CCC(C4)C3C2=O)cc1 (stereo not drawn) | 41.7 | 0 | 0 | 0 | 0 | 0

Source: PubChem BioAssay (several laboratories)
